Measured values reported in PubChem BioAssay.
Calls of active or inactive are those of the source.

Key:
[1] = tested on: Human papillomavirus type 1a protein E7 (residues 44-93); assay: HPV1a E7 fragment binders on microarrays, primary screen, biochemical, small-molecule microarray, residues 44-93, 635 nm fluorescence (AID 1108); settings: small-molecule microarray binding, fluorescence 635 nm; higher = more signal;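 further: E7 fragment applied at 1 µg/mL in TBST for 1 h at 4 C; score combines spot fluorescence with its signal to noise ratio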
[2] = modulators of HCV replicon luciferase signal, primary screen, HCV replication inhibitor project, Huh7 cells, luciferase reporter (AID 1109); settings: 48 h, higher = more signal;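 further: huh7 hepatoma cells harbouring a luciferase neomycin HCV replicon reporter; luciferase luminescence as measure of HCV replicon replication; test concentration not given here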
[3] = biological target: Left-right determination factor 2 (Homo sapiens) (UniProt O00292); assay: LEFTY2 binders on small-molecule microarrays, primary screen, biochemical, small-molecule microarray, 635 nm fluorescence scan (AID 1110); settings: LEFTY2 binding, higher = more signal
Left-right determination factor 2 (Homo sapiens), sequence (O00292 whole entry, looked up): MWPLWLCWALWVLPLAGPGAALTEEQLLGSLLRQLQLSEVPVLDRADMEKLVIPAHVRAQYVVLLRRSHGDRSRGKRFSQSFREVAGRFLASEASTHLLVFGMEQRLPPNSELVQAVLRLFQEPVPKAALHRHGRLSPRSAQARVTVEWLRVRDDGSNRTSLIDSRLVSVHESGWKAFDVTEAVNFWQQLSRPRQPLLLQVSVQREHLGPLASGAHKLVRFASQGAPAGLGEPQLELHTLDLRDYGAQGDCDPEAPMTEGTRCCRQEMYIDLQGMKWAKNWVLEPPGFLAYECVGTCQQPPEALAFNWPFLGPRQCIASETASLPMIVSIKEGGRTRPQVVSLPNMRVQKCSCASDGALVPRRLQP

[4] = biological target: Calmodulin-1 (Homo sapiens) (UniProt P0DP23); assay: CALM1 binders on microarrays, EGTA buffer, profiling panel, biochemical, small-molecule microarray, Cy5-labelled CALM1 (AID 1111); settings: Cy5-CALM1 binding fluorescence, higher = more signal;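 further: labelled calmodulin applied in Tris saline Tween buffer holding calcium plus EGTA and DTT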
[5] = biological target: Calmodulin-1 (Homo sapiens) (UniProt P0DP23); assay: calcium-bound CALM1 binders on microarrays, profiling panel, artefact control for SMM control-protein annotation, biochemical, small-molecule microarray, Cy5-labelled CALM1, plus calcium (AID 1112); settings: Cy5-CALM1 binding fluorescence, higher = more signal;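 further: score merges spot fluorescence with signal to noise from triplicate slides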
[6] = small-molecule microarray binders of probe aWnt5a, primary screen, biochemical, biotinylated probe, 635/667 nm fluorescence (AID 1113); settings: higher = more signal;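 further: score merges 667 nm fluorescence intensity with signal-to-noise per printed feature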
[7] = small-molecule microarray binders of probe aShh, primary screen, biochemical, biotinylated probe, 635/667 nm fluorescence (AID 1114); settings: higher = more signal;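 further: probe is biotin-labelled aShh protein from a stem cell growth factor screen; measures binding of labelled protein to compounds printed on the slide; score merges feature fluorescence at 667 nm with signal-to-noise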
[8] = small-molecule microarray binders of probe aNog, primary screen, biochemical, biotinylated probe, 635/667 nm fluorescence (AID 1115); settings: higher = more signal;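 further: probe is biotinylated aNog protein used at 0.15 µg/mL for 1 h at 4 C; z-score combines 667 nm fluorescence of each spot with its signal to noise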
[9] = biological target: Torsin-1A-interacting protein 1 (Homo sapiens) (UniProt Q5JTV8); assay: LAP1 binders from COS7 cell lysate, primary screen, small-molecule microarray, 635/667 nm fluorescence (AID 1116); settings: COS7-hLAP1 lysate binding, 635 nm fluorescence, higher = more signal
Torsin-1A-interacting protein 1 (Homo sapiens), sequence (Q5JTV8 whole entry, looked up): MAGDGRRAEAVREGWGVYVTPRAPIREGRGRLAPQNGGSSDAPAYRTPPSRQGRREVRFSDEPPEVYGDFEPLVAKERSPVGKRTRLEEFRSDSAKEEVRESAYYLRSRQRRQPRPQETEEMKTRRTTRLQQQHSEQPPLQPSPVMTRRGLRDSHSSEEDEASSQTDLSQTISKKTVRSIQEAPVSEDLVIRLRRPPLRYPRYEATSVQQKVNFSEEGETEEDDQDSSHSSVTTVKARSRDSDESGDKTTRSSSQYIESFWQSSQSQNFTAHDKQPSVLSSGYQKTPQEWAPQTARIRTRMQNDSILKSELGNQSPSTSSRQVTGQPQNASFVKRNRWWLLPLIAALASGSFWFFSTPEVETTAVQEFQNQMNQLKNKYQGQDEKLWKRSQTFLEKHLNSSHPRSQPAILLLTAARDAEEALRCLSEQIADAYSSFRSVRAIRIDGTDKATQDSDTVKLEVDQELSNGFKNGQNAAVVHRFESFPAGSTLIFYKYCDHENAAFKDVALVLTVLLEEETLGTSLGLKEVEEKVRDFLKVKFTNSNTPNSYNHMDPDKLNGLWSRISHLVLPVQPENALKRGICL

[10] = biological target: Alpha-bungarotoxin (Bungarus multicinctus) (UniProt P60615); assay: alpha-bungarotoxin binders on microarray, profiling panel, artefact control for SMM control protein annotation, biochemical, small-molecule microarray, Alexa647 label, 635/667 nm fluorescence (AID 1117); settings: alpha-BTX-A647 binding fluorescence, higher = more signal
Alpha-bungarotoxin (Bungarus multicinctus), sequence (P60615 whole entry, looked up): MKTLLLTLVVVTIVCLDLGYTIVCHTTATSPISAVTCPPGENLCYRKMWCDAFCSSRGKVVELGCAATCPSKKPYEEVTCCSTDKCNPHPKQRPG

Albumin (Bos taurus) = Albumin (Bos taurus) (UniProt P02769); assay: bovine serum albumin binders on microarray, profiling panel, artefact control for SMM control protein annotation, biochemical, small-molecule microarray, Alexa647 label, 635/667 nm fluorescence (AID 1118); settings: BSA-A647 binding, fluorescence 635 nm, higher = more signal;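 further: score merges 667 nm emission intensity and signal-to-noise per printed compound spot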
Albumin (Bos taurus), sequence (P02769 whole entry, looked up): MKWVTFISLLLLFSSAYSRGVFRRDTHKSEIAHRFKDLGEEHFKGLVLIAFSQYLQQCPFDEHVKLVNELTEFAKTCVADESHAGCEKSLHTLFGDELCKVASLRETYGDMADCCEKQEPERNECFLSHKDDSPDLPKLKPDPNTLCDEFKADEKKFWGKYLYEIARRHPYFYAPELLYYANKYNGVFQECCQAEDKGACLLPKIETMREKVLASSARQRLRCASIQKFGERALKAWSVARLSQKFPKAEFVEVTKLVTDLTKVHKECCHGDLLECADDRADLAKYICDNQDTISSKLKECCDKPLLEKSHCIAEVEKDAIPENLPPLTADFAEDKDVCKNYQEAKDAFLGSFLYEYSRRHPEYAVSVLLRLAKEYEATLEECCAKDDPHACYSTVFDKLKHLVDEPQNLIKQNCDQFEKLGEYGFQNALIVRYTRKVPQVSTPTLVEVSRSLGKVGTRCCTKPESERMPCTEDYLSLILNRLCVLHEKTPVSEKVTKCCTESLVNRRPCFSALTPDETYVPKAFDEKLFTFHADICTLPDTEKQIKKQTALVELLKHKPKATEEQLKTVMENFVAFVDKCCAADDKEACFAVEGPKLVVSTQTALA

[11] = small-molecule microarray binders of probe aXIP, primary screen, biochemical, NeuroSMM set, 635/667 nm fluorescence (AID 1119); settings: higher = more signal, called active from +8 up or from −8 down;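 further: probe is the protein aXip251-270 applied at 1 µg/mL to compound-printed slides; binding of probe to printed compounds measured as 667 nm fluorescence plus signal to noise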
[12] = small-molecule binders of probe aNOTCH3, primary screen, biochemical, small-molecule microarray, 635/667 nm fluorescence (AID 1120); settings: higher = more signal;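 further: probe is a biotin-tagged antibody raised against NOTCH3 rather than NOTCH3 protein; score merges spot fluorescence near 667 nm with spot signal to noise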
[13] = small-molecule binders of probe aNOTCH2, primary screen, biochemical, small-molecule microarray, 635/667 nm fluorescence (AID 1121); settings: higher = more signal;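 further: score merges feature fluorescence read at 667 nm with its signal to noise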
[14] = biological target: Carbonic anhydrase 2 (Homo sapiens) (UniProt P00918); assay: CAII small-molecule binders, profiling panel, biochemical, small-molecule microarray, Alexa647-labelled CAII (AID 1122); settings: CAII-A647 binding fluorescence, higher = more signal
[15] = COS7 lysate on small-molecule microarray, probe aHis, 635 nm (AID 1123); settings: COS7 cell lysate, fluorescence, higher = more signal;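 further: z-score combines 667nm fluorescence intensity with signal-to-noise per printed compound spot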
[16] = compound binding in COS7 lysate, probe aLAP1, primary screen, cell lysate, small-molecule microarray (AID 1124); settings: probe aLAP1, fluorescence, higher = more signal;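 further: lysate comes from COS7 cells expressing LAP1 and is applied at 0.3 µg/mL; score merges spot fluorescence near 667 nm with signal-to-noise over triplicate slides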
Sam68 (KHDRBS1) = assay: Sam68 small-molecule binders, primary screen, biochemical, small-molecule microarray, 635 nm fluorescence (AID 1125); settings: small-molecule microarray binding, higher = more signal;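 further: score merges 667 nm channel intensity with signal to noise over triplicate slides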
[17] = tested on: Chordin-like protein 2 (CHRDL2); assay: CHRDL2 small-molecule binders, primary screen, biochemical, small-molecule microarray, 635 nm fluorescence (AID 1126); settings: small-molecule microarray binding, fluorescence 635 nm; higher = more signal;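 further: printed compound slides probed with Chrdl2 protein at 4 µg/mL for 1 h at 4 C; score merges 667 nm emission intensity with signal to noise over three replicate slides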
[18] = biological target: Concanavalin-A (Canavalia ensiformis) (UniProt P02866); assay: ConA small-molecule binders, primary screen, artefact control for SMM control protein annotation, biochemical, small-molecule microarray, Alexa647 label, 635 nm (AID 1127); settings: ConA-A647 binding fluorescence, higher = more signal;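 further: z combines 667 nm emission intensity with signal-to-noise across three replicate slides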
Concanavalin-A (Canavalia ensiformis), sequence (P02866 whole entry, looked up): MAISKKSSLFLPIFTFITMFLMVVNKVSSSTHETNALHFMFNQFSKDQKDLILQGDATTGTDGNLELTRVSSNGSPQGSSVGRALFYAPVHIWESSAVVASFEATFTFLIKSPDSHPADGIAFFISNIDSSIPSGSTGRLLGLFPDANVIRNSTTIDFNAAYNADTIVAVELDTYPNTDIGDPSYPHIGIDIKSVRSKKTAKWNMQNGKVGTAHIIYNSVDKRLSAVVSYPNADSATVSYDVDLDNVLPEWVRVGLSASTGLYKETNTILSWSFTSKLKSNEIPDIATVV

Row | Structure (SMILES) | composite z-score [1] | z-score [2] | composite z-score [3] | composite z-score [4] | composite z-score [5] | composite z-score [6] | composite z-score [7] | composite z-score [8] | composite z-score [9] | composite z-score [10] | composite z-score (Albumin (Bos taurus)) | composite Z-score [11] | composite z-score [12] | composite z-score [13] | composite z-score [14] | composite z-score [15] | composite z-score [16] | composite z-score (Sam68 (KHDRBS1)) | composite z-score [17] | composite z-score [18]
1 | O=C1C2C=CC(C(O)c3ccc4c(c3)OCO4)N(Nc3ccccc3)C2C(=O)N1c1ccccc1 (stereo not given) | 1.36 | -0.631 | -0.127 | 1.36 | 0.174 | -0.0286 | -0.0904 | 1.69 | 0.722 | 1.05 | 1.01 | 0.348 (inactive) | 0.345 | 0.0247 | 0.468 | 2.43 | 0.247 | 1.29 | -0.0766 | 1.13
2 | COc1ccc(C(O)C2C=CC3C(=O)N(c4ccccc4)C(=O)C3N2Nc2ccc(C(C)C)cc2)c2ccccc12 (stereo not given) | 1.39 | -0.716 | -0.146 | 1.17 | 0.922 | 0.0068 | 0.232 | -0.229 | 0.865 | 2.55 | 0.916 | 0.0396 (inactive) | 0.378 | 0.186 | 0.725 | 2.84 | 0.284 | 1.31 | -0.118 | 1.12
3 | COc1cc(NN2C(C(O)c3cc(OC)c(OC)c(OC)c3)C=CC3C(=O)N(c4ccccc4)C(=O)C32)cc(OC)c1OC (stereo not given) | 1.41 | -1.54 | 0.307 | 2.02 | 0.986 | 0.145 | -0.0193 | 0.756 | 1.56 | 2.35 | 1.06 | 0.573 (inactive) | 0.612 | 0.044 | 0.722 | 2.19 | 0.289 | 1.32 | 0.476 | 1.2
4 | COCCOC(=O)N1C(=O)[C@@]2(c3cc(C#CCCO)ccc31)[C@H](C(=O)N1CCCCCCC1)[C@H]1C(=O)O[C@H](c3ccccc3)[C@H](c3ccccc3)N1[C@@H]2c1ccccc1OCCO | 1.4 | -1.79 | 1.18 | 2.73 | 1.5 | 0.993 | 2.38 | 2.99 | 3.19 | 1.85 | 0.951 | 3.51 (inactive) | 1.46 | 0.662 | 0.599 | 2.89 | 0.359 | 1.32 | 1.14 | 1.09
5 | O=C(N1CCOCC1)[C@@]1(CCS(=O)(=O)c2ccccc2)N=C(c2ccc(OCCCO)cc2)O[C@H]1c1ccccc1 | 1.1 | -0.892 | -0.563 | 2.58 | 1.33 | -0.0084 | -0.0441 | -0.273 | 1.85 | 2.84 | 1.06 | 0.55 (inactive) | 0.211 | 0.0228 | 0.853 | 3.1 | -0.152 | 1.31 | -0.56 | 1.2
6 | COC(=O)[C@@]1(Cc2ccccc2CN=[N+]=[N-])N=C(c2ccc(OCCCO)cc2)O[C@H]1c1ccccc1CN=[N+]=[N-] | 0.445 | -2.92 | -2.01 | 0.0829 | 0.526 | 0.0733 | -0.156 | 0.96 | 1.1 | 0.0937 | -0.747 | -0.221 (inactive) | -0.15 | -0.101 | 0.885 | 1.77 | 0.017 | -0.63 | -1.42 | 0.114
7 | Cc1ccc(S[C@]2(C(=O)NC(C)C)CC(=O)N(C(C)C)[C@@H]2c2ccc(CO)cc2I)cc1 | 0.973 | -1.75 | -0.485 | 0.198 | -0.114 | -0.104 | 0.216 | -0.327 | 0.322 | -0.174 | 0.41 | -0.283 (inactive) | -0.0647 | -0.0686 | 0.326 | 1.32 | 0.366 | 1.12 | -0.598 | -0.0097
8 | CN(C)CCCCCCNC(=O)[C@@H]1C[C@@H]2C(=O)N[C@@H](CCCCN)C(=O)N2[C@@H]1c1ccc(O)cc1 | 1.53 | 0.805 | 1.62 | 2.11 | 0.347 | 1.28 | 2.47 | 1.96 | 4.63 | 3.03 | 0.73 | 3.97 (inactive) | 2.14 | 0.999 | 0.74 | 3.41 | 0.611 | 1.32 | 1.36 | 1.24
9 | [N-]=[N+]=NCc1ccccc1[C@@H]1OC(c2ccc(OCCCO)cc2)=N[C@]1(Cc1ccccc1N=[N+]=[N-])C(=O)NCCN1CCOCC1 | 1.4 | -1.66 | 0.466 | 0.969 | 0.0714 | 0.0944 | -0.0289 | 0.597 | 0.495 | 0.446 | 0.741 | 0.215 (inactive) | 0.202 | -0.0219 | 0.828 | 2.14 | 1.01 | 1.31 | 0.32 | 0.863
10 | C=CCC(OC(C)=O)[C@@H]1[C@@H](N(Cc2ccc(-c3ccccc3)cc2)C(=O)Cc2ccc(F)cc2)c2cc(OCCCO)ccc2N1C(=O)Cc1ccc2ccccc2c1 (stereo not given in full) | -0.333 | 0.482 | 0.0808 | 1.07 | 0.743 | 0.0495 | -0.153 | 0.0335 | 0.542 | -0.0297 | 0.232 | -0.34 (inactive) | -0.0931 | -0.046 | 0.244 | 1.29 | 0.201 | -0.869 | -0.353 | -0.474
